Screening results: PubChem BioAssay, National Center for Advancing Translational Sciences (NCATS)
Luc counter = Kinase-Glo luciferase inhibition (counter-screen). Q27757. Kinase-Glo luciferase, ATP luminescence, 8 min. Potency, µM (titrated, usually from 38.3 µM), for inactives: top-dose activity change, negative = inhibition, most hits filed as inhibitors. 200,000 tested, 0.28% active; further: on the % scale 0 is the no-effect control and ±100 the full control effect; nearly all actives have a fitted effect of over 60% in size
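Inhibition of Kinase-Glo luciferase light generation was assessed at 10 uM ATP in pH 7.2 imidazole buffer, with luminescence measured after eight minutes at ambient temperature.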
SMN2 splice enh = SMN2 splice variant enhancement; 210,000 tested, 2.8% active; HEK293 SMN2-luciferase splicing reporter, luminescence, 30-36 h; Potency, µM (highest dose often 46.1 µM), without a hit: top-dose activity change, positive = activation, hits mostly activators; further: % of control where 0% means no effect; nearly all actives have a fitted effect of over 55% in size
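HEK293 cells carry an SMN2 minigene-luciferase reporter in which exon 7 inclusion puts luciferase in frame. Cells were seeded at 2000 cells/well, attached for 10-12 hours, then exposed to compounds for 30-36 hours at 37C before ONE-Glo luminescence.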
FLuc modulator = counter-screen for miR-21 project: firefly luciferase inhibitors or activators. Potency, µM (series often up to 57.5 µM), for inactives: at the top dose activity change, negative = inhibition, actives largely listed as inhibitors. purified FLuc, Km substrates, luminescence inhibition. 360,000 tested, 6.9% active. AID 588342;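 further: plate controls were vehicle for no effect and reference inhibitor for full effect; nearly all actives have a fitted effect of over 55% in size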
Target sequence (P08659 whole entry, looked up): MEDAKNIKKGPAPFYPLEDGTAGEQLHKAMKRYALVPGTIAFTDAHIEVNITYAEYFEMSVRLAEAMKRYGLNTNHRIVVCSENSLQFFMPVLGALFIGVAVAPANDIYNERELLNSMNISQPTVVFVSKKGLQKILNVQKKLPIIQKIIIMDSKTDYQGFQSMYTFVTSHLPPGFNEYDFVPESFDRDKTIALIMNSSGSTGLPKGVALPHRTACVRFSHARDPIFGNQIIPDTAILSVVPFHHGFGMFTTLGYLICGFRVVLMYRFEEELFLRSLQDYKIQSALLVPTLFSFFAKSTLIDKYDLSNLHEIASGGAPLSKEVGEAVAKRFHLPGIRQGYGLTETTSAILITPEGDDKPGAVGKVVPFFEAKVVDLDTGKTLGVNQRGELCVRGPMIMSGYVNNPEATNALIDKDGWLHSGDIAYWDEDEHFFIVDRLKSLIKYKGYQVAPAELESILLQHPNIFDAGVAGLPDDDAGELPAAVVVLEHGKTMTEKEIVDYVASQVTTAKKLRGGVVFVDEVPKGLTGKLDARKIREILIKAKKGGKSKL
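Purified P. pyralis luciferase, 10 nM final, with Km-level 10 uM D-luciferin and 10 uM ATP in 50 mM Tris acetate pH 7.5, 10 mM Mg acetate, 0.01% Tween-20, 0.05% BSA; 6-point qHTS titration about 60 µM downward; luminescence read.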
Rab9 prom act = activates the Rab9 promoter | Huh7 Rab9 promoter-luciferase reporter, luminescence, 24 h | Potency, µM (series often up to 9.22 µM), for the others: at the top dose activation, negative = inhibition, most hits filed as activators | 320,000 tested, 2.8% active | AID 485297; further: % of control where 0% means no effect; nearly all actives have a fitted effect of over 60% in size
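Stable Rab9-luc Huh7, 1500 cells/well, 2 h settle; cmpd in DMSO, 24 h, 37 °C/5% CO2; luciferase reagent 10 min RT; luminescence.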
NPC1 promoter act = activators of NPC1 promoter; Huh7 NPC1 promoter luciferase reporter, 24 h; Potency, µM (series often up to 9.22 µM), inactives show top-dose activation, hits mostly activators; 320,000 tested, 2.4% active; AID 485313; further: % of control where 0% means no effect; nearly all actives have a fitted effect of over 60% in size
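Luminescence read-out of NPC1 promoter-driven luciferase in stably transfected Huh7 cells; compounds delivered in DMSO and left 24 h at 37C, 5% CO2, qHTS titration format.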
* marks the source's active call; other numbers are inactive results; ? = inconclusive; · = not tested or not shown; [ ] = dose if it differs, or a comment. Sampled rows, rich in hits. Any-hit rate of the full collection: about 7.3%. The call rests on the fitted dose curve; in most records, active means well fitted curve in the direction sought with a large enough effect; inconclusive means small, poorly fitted or top-dose-only effect, or another doubt; inactive means no such curve, though single readings can be large; an effect the other way counts as inactive or inconclusive. Potency means the concentration at half of the fitted maximal effect.

SMILES	Luc counter	SMN2 splice enh	FLuc modulator	Rab9 prom act	NPC1 promoter act
COc1cccc(NC(=O)COC(=O)c2ccccc2F)c1	0%	10%	12µM*	1%	-1%
COc1ccc(C2CC(c3ccccc3)=NN2c2ccc(Cl)c(C(=O)O)c2)cc1 (centres undefined)	1%	·	21µM*	0%	0%
CC(Oc1ccc2c(-c3ccccc3)cc(=O)oc2c1)C(=O)O (centres undefined)	-3%	11%	-17%	12%	-1%
c1ccc2c(C3=NNC(=NC4CCCCC4)SC3)c[nH]c2c1	2%	20µM*	?	15%	-1%
CC(C)c1ccc(Nc2c(-c3ccco3)nc3ccccn23)cc1	·	?	24µM*	·	·
Cc1cccc(CC(C)NC(=O)c2cc(COc3ccc(C)c(C)c3)on2)n1 (centres undefined)	·	·	21µM*	?	?
COc1ccc(-c2nnc(SCc3ccccc3F)o2)cc1OC	-5%	18%	24µM*	?	29%
CCc1ccc(C(=O)N/N=C/c2ccc(Cl)cc2Cl)nc1	0%	26%	7.6µM*	22%	10%
COc1ccc(NC(=S)N2CCCCC2c2cccnc2)cc1 (centres undefined)	·	·	17µM*	-3%	1%
COc1ccc(S(=O)(=O)Nc2cccc(-c3ccc(N4CCC(C)CC4)nn3)c2)cc1OC	·	·	0.43µM*	·	·
CCC(C)NC(=O)c1c(C)oc2ncn(CC(C)C)c(=O)c12 (centres undefined)	·	·	4%	·	·
COc1ccc(OCCOC(=O)Nc2ccccc2)cc1	·	·	-11%	-4%	1%
C/C(=N\NC(=O)c1ccccn1)c1ccc(Cl)cc1	·	·	2.4µM*	0.56µM*	0.79µM*
O=C(/C=C/Nc1ccccc1Oc1ccccc1)c1ccco1	0%	-1%	-26%	-4%	2%
CCSc1ccc(C(=O)Nc2cccc(C)n2)cc1[N+](=O)[O-]	-3%	20%	-2%	0%	0%
O=C(/C=C/c1ccccc1Cl)NCc1ccccc1	-2%	16%	?	29%	3%
Cc1cc(-n2c(C)cc(C(=O)COc3ccccc3[N+](=O)[O-])c2C)no1	3%	8%	?	-1%	0%
C=CCSc1nnc(-c2cc3c(s2)-c2ccccc2CC3)o1	0%	?	12µM*	?	0%
CC(=O)Nc1ccc2nc(NC(=O)c3cccs3)sc2c1	·	·	2.1µM*	0.32µM*	0.63µM*
CCOC(=O)c1sc2cccc(F)c2c1S(=O)(=O)NCc1ccccc1Cl	·	·	5%	·	·
O=C(NCCn1ccc2ccccc21)c1ccc(S(=O)(=O)N2CCCCC2)cc1	2%	-36%	6%	-2%	-2%
COc1ccc(-n2nc(C(=O)N3CCN(c4cccc(C)c4C)CC3)c3c4ccccc4n(C)c3c2=O)cc1Cl	·	-2%	-7%	·	·
COc1cccc(/C=C/C(=O)NNC(=O)c2ccco2)c1OC	·	·	11µM*	4µM*	?
COc1ccc2nc3oc(C(=O)N4CC(C)CC(C)C4)cc3cc2c1 (centres undefined)	·	·	21µM*	12%	-1%
O=C1CC(=O)Nc2cc(S(=O)(=O)Nc3cccc(Br)c3)ccc2N1	·	·	-6%	·	·
SMILES	Luc counter	SMN2 splice enh	FLuc modulator	Rab9 prom act	NPC1 promoter act
COc1ccc(-n2cc(CNCc3cccnc3)c(-c3cccc(F)c3)n2)cc1	1%	·	9.5µM*	-4%	1%
Cc1ccc2nc(-c3ccncc3)c(Nc3ccc(C(C)C)cc3)n2c1	·	-4%	3%	·	·
CC1(C)CC(=O)c2c(O)cc(OCc3ccc([N+](=O)[O-])cc3)cc2O1	-3%	16%	4.8µM*	3.5µM*	2.5µM*
CCc1ccc(NC(=O)Cn2nnc(C(=O)Nc3ccc(F)cc3)c2N)cc1	·	·	1%	·	·
COc1ccc(NC(=O)c2cccs2)cc1OC	0%	·	?	24%	20%
COc1cc(-c2nc(-c3ccc(C)nc3OC)no2)cc(OC)c1OC	-2%	9%	-1%	13%	-2%
COc1ccc(NCc2nnc(SCC(=O)Nc3cc(C)cc(C)c3)o2)cc1	1%	-6%	?	9%	2%
COc1ccc(O)c(/C=N/Nc2nc(Nc3ccccc3)nc(-n3nc(C)cc3C)n2)c1	0%	-22%	9.5µM*	-5%	10%
COC(=O)c1cccc(NC(=O)C2COc3ccccc3O2)c1 (centres undefined)	0%	9%	17µM*	?	?
CCCC12CN3CC(C)(CN(C1)C3c1cn(CC)c3ccccc13)C2=O (centres undefined)	·	11%	-3%	·	·
Cc1[nH]c2ccccc2c1C(=O)C(=O)NC1CC(=O)N(c2ccccc2)C1 (centres undefined)	·	·	5%	·	·
CCOC(=O)c1c(C)oc2ncnc(Nc3ccc(OC)c(OC)c3)c12	·	·	-2%	·	·
O=c1[nH]c2ccccc2c2cn(-c3ccccc3)nc12	·	·	13µM*	?	2.8µM*
Nc1ccc2nc(SCc3cccc(F)c3)sc2c1	0%	13µM*	4.8µM*	4.5µM*	?
COc1ccc(-c2nc3scc(CCNC(=O)c4cccc(Br)c4)n3n2)cc1	·	·	-16%	·	·
Cc1cccc(OCC(=O)Nc2cccc(C(=O)Nc3ccccc3C(=O)O)c2)c1	-1%	18%	?	-1%	1%
CCCCc1nc2cc(C(=O)N3CCCCC3CC(=O)OCC)ccc2o1 (centres undefined)	·	·	3%	?	23%
Cc1c(C(=O)N2CCCC(C(F)(F)F)C2)oc2ccccc12 (centres undefined)	·	·	?	3%	0%
Cc1ccc(Nc2c(-c3ccc(N4CCOCC4)cc3)nc3ccc(C)cn23)cc1	·	6%	0%	·	·
COc1ccc(C(=O)Nc2cc3c4c(c2)CC(=O)N4CCC3)c(OC)c1	·	·	15µM*	?	?
Cc1cc(NC(=O)c2cccs2)ncc1NC(=O)c1cccc(F)c1	-10%	?	19µM*	3.2µM*	27%
COc1cc2c(cc1NC(=O)C(C)Sc1cccc[n+]1[O-])oc1ccccc12 (centres undefined)	2%	10µM*	?	?	?
CCN(CC)CCCNC(=O)c1ccc(Cn2c(SCc3ccccc3)nc3cccnc32)cc1	·	·	21µM*	·	·
Cc1nn(-c2ccccn2)c2c1-c1nc(N3CCOCC3)ncc1CC2	-1%	-27%	-10%	10%	6%
CCc1ccc(/C=C2/SC(=S)N(CCC(=O)NCCCN3CCOCC3)C2=O)cc1	·	·	5.4µM*	-7%	10%
SMILES	Luc counter	SMN2 splice enh	FLuc modulator	Rab9 prom act	NPC1 promoter act
COc1c(C(=O)Nc2nnc(C3CC3)s2)csc1Cl	·	·	?	4µM*	4.5µM*
Cc1ccc(CNC(=O)c2oc3ccc(S(=O)(=O)N4CCCC(C)C4)cc3c2C)cc1 (centres undefined)	·	-30%	2%	·	·
Cc1nn(CC(=O)NCc2ccc(N(C)C)cc2)c(=O)c2c(C)n(-c3ccc(Cl)cc3)nc12	·	·	-9%	·	·
COc1ccc2c(c1OC)C(=O)N(c1cccc(NC(C)=O)c1)C2	·	·	11µM*	21%	14%
COC(=O)C1=C(C)N(C(C)C)C(=O)C1(NC(=O)c1ccc(C(C)(C)C)cc1)C(F)(F)F (centres undefined)	·	5%	3%	·	·
C=CCn1c(-c2cc3c(s2)CCC(CC)C3)n[nH]c1=S (centres undefined)	-2%	26%	30µM*	28%	10%
COc1ccc(N(C(=O)COc2c(C)cccc2C)S(=O)(=O)c2ccc(Cl)cc2)cc1	·	-9%	1%	·	·
COc1cc(/C=C2\SC(c3ccc(C)cc3)=NC2=O)cc(OC)c1O	-26%	27%	6.7µM*	-18%	-2%
O=C(NNS(=O)(=O)c1cccc(Cl)c1)c1cc(-c2ccc(F)cc2)nc2ccccc12	-2%	0%	19µM*	-6%	-2%
